# Test results reported in PubChem BioAssay AID1159580 (chemical genetic matrix, 2015).
# Where “and” joins values, the source holds several entries; their conditions need not be identical. Equal entries are not always repeated. Screen size: about 5,500 compounds; about 2,000 (36%) were called active. About 18% were inconclusive and are not listed. The list shows a part of the results. A number with no mark means an inactive call. Cut-off read from the data, not from the text of the source: active = normalized growth mostly below about 0.91 (no sharp cut-off); inconclusive = no clear call, values can overlap the other calls; inactive = mostly above about 0.92.
# Assay: chemical genetic growth profiling, strain panel (AID 1159580);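 note: tested at 20 µM; growth read once vehicle control cultures reached saturation at 30 °C; 1 = growth at the plate median or of vehicle wells; lower values mean less growth of the strain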
# Settings: S. cerevisiae deletion strains, growth OD
compound,measurement,setting,value
Clc1ccc2c(c1)C(N1CCNCC1)=Nc1ccccc1O2,normalized growth,"locus YAL013W, strain DEP1, active compounds read low",0.984 and 1.02
same,normalized growth,"locus YAL021C, strain ccr4, active compounds read low",0.829 (active)
same,normalized growth,"locus YAL026C, strain drs2, active compounds read low",0.466 (active)
same,normalized growth,"locus YAL030W, strain snc1, active compounds read low",0.978
same,normalized growth,"locus YAL040C, strain CLN3, active compounds read low",1.01
same,normalized growth,"locus YBL061C, strain skt5, active compounds read low",0.991
same,normalized growth,"locus YBR009C, strain hhf1, active compounds read low",0.963
same,normalized growth,"locus YBR021W, strain FUR4, active compounds read low",0.989
same,normalized growth,"locus YBR023C, strain chs3, active compounds read low",0.969
same,normalized growth,"locus YBR171W, strain sec66, active compounds read low",0.991
same,normalized growth,"locus YBR229C, strain ROT2, active compounds read low",0.952
same,normalized growth,"locus YBR231C, strain swc5, active compounds read low",0.994
same,normalized growth,"locus YBR279W, strain paf1, active compounds read low",0.968
same,normalized growth,"locus YCL011C, strain gbp2, active compounds read low",0.988
same,normalized growth,"locus YCL016C, strain dcc1, active compounds read low",0.979
same,normalized growth,"locus YCL029C, strain bik1, active compounds read low",0.986
same,normalized growth,"locus YCL069W, strain vba3, active compounds read low",0.969
same,normalized growth,"locus YCR088W, strain abp1, active compounds read low",0.994
same,normalized growth,"locus YDL005C, strain med2, active compounds read low",0.994
same,normalized growth,"locus YDL035C, strain GPR1, active compounds read low",0.972
same,normalized growth,"locus YDL040C, strain nat1, active compounds read low",1.01
same,normalized growth,"locus YDL074C, strain BRE1, active compounds read low",1.03
same,normalized growth,"locus YDL101C, strain DUN1, active compounds read low",0.991
same,normalized growth,"locus YDL134C, strain PPH21, active compounds read low",0.996
same,normalized growth,"locus YDL185W, strain tfp1, active compounds read low",0.986
same,normalized growth,"locus YDL192W, strain arf1, active compounds read low",0.99
same,normalized growth,"locus YDR001C, strain nth1, active compounds read low",0.992
same,normalized growth,"locus YDR069C, strain doa4, active compounds read low",0.901
same,normalized growth,"locus YDR101C, strain arx1, active compounds read low",0.995
same,normalized growth,"locus YDR137W, strain rgp1, active compounds read low",1.32 [resistant] (active)
same,normalized growth,"locus YDR150W, strain NUM1, active compounds read low",0.974
same,normalized growth,"locus YDR159W, strain sac3, active compounds read low",0.984
same,normalized growth,"locus YDR162C, strain NBP2, active compounds read low",0.988
same,normalized growth,"locus YDR195W, strain ref2",1.07
same,normalized growth,"locus YDR297W, strain sur2, active compounds read low",0.992
same,normalized growth,"locus YDR318W, strain mcm21, active compounds read low",0.993
same,normalized growth,"locus YDR334W, strain swr1, active compounds read low",0.957
same,normalized growth,"locus YDR335W, strain msn5, active compounds read low",0.975
same,normalized growth,"locus YDR388W, active compounds read low",0.98
same,normalized growth,"locus YDR392W, strain spt3, active compounds read low",1.06
same,normalized growth,"locus YDR502C, strain sam2, active compounds read low",0.959
same,normalized growth,"locus YEL003W, strain gim4, active compounds read low",0.996
same,normalized growth,"locus YEL037C, strain rad23, active compounds read low",0.968
same,normalized growth,"locus YEL061C, strain CIN8 (second series), active compounds read low",0.992
same,normalized growth,"locus YEL061C, strain CIN8, active compounds read low",0.984
same,normalized growth,"locus YER002W, strain NOP16, active compounds read low",0.998
same,normalized growth,"locus YER015W, strain faa2, active compounds read low",0.983
same,normalized growth,"locus YER016W, strain bim1, active compounds read low",0.993
same,normalized growth,"locus YER110C, active compounds read low",0.978
same,normalized growth,"locus YER111C, strain swi4, active compounds read low",0.984
same,normalized growth,"locus YER155C, strain BEM2 (second series), active compounds read low",0.992
same,normalized growth,"locus YER155C, strain BEM2, active compounds read low",1
same,normalized growth,"locus YER167W, strain BCK2, active compounds read low",0.994
same,normalized growth,"locus YFR010W, strain ubp6, active compounds read low",0.88 (active)
same,normalized growth,"locus YGL078C, strain dbp3, active compounds read low",0.968
same,normalized growth,"locus YGL086W, strain mad1, active compounds read low",0.986
same,normalized growth,"locus YGL167C, strain pmr1, active compounds read low",0.974
same,normalized growth,"locus YGL173C, strain kem1, active compounds read low",0.928
same,normalized growth,"locus YGL227W, strain vid30, active compounds read low",0.985
same,normalized growth,"locus YGL240W, strain doc1, active compounds read low",0.975
same,normalized growth,"locus YGL248W, strain PDE1, active compounds read low",0.987
same,normalized growth,"locus YGL253W, strain hxk2, active compounds read low",0.989
same,normalized growth,"locus YGR078C, strain PAC10, active compounds read low",1
same,normalized growth,"locus YGR135W, strain pre9, active compounds read low",0.98
same,normalized growth,"locus YGR229C, strain SMI1, active compounds read low",0.937
same,normalized growth,"locus YGR252W, strain gcn5, active compounds read low",0.915
same,normalized growth,"locus YHR013C, strain ard1, active compounds read low",0.891
same,normalized growth,"locus YHR027C, strain rpn1, active compounds read low",0.989
same,normalized growth,"locus YHR030C, strain SLT2, active compounds read low",0.994 and 1.02
same,normalized growth,"locus YHR079C, strain IRE1 (second series), active compounds read low",0.986
same,normalized growth,"locus YHR079C, strain IRE1, active compounds read low",1.03
same,normalized growth,"locus YHR094C, strain hxt1, active compounds read low",0.998
same,normalized growth,"locus YHR129C, strain ARP1, active compounds read low",1
same,normalized growth,"locus YHR142W, strain chs7, active compounds read low",0.957
same,normalized growth,"locus YHR200W, strain rpn10, active compounds read low",0.992
same,normalized growth,"locus YIL066C, strain RNR3, active compounds read low",0.978
same,normalized growth,"locus YIL073C, strain SPO22, active compounds read low",1.05
same,normalized growth,"locus YIL125W, strain kgd1, active compounds read low",0.97
same,normalized growth,"locus YIR030C, strain dcg1, active compounds read low",0.986
same,normalized growth,"locus YJL092W, strain hpr5, active compounds read low",0.987
same,normalized growth,"locus YJL095W, strain BCK1 (second series), active compounds read low",0.965
same,normalized growth,"locus YJL095W, strain BCK1, active compounds read low",0.98 and 1.02
same,normalized growth,"locus YJL115W, strain asf1, active compounds read low",0.957
same,normalized growth,"locus YJL129C, strain trk1, active compounds read low",1.06
same,normalized growth,"locus YJL134W, strain LCB3, active compounds read low",0.985
same,normalized growth,"locus YJL154C, strain vps35, active compounds read low",0.97
same,normalized growth,"locus YJL164C, strain tpk1, active compounds read low",0.964
same,normalized growth,"locus YJL166W, strain qcr8, active compounds read low",0.984
same,normalized growth,"locus YJL168C, strain set2, active compounds read low",0.996
same,normalized growth,"locus YJL187C, strain SWE1 (second series), active compounds read low",1
same,normalized growth,"locus YJR043C, strain POL32, active compounds read low",1.02
same,normalized growth,"locus YJR066W, strain TOR1, active compounds read low",0.972
same,normalized growth,"locus YJR075W, strain HOC1, active compounds read low",1
same,normalized growth,"locus YKL009W, strain mrt4, active compounds read low",0.96
